The campaign covered roughly 300,000 compounds. About 37,000 (12%) were called active. This is one part of a sample in which actives are shown more often than they occur. A number with no mark means an inactive call. Rule as the data show it: active = max response mostly above about 13% (no sharp cut-off); inactive = mostly below about 14%.
Test: Cycloheximide Counterscreen for Small Molecule Inhibitors of Shiga Toxin; also: read at 38.3 µM for the half of the compounds with a filed dose; 0% is about no effect
Conditions: cell reporter, cycloheximide protein synthesis inhibition counterscreen; active compounds read high

Going from `O=C(NC1CCCC1)C(c1ccc(N2CCOCC2)cc1)N(C(=O)c1ccco1)c1ccccc1F` (centres undefined) to `COc1ccc(N(CC(=O)NC2CCCCC2)C(=O)CNC(=O)c2ccco2)c(OC)c1`, the max response rises from -1.28% to 1.11%.

Compared with `CCOc1ccc(CN2CCN(Cc3ccc4cc(F)ccc4n3)CC2CCO)cc1` (centres undefined), `COc1ccc(/C=C2\SC(=N)N(c3ccc(F)cc3)C2=O)cc1` is lower in max response: -3.76% for the first, -4.26% for the second.

Compared with `N#Cc1c2c(c(N3CCN(CCO)CC3)n3c1nc1ccccc13)CCCC2`, `CN(C)/C(CN1CCCCC1)=C1\N=C(c2ccccc2)OC1=O` is lower in max response: -2.13% for the first, -3.11% for the second.

Compared with `Cc1cc(NC(=O)CSc2nc(C(C)C)nc3sc4c(c23)CCC(C)C4)no1` (centres undefined), `CCOCc1nnc(NC(=O)CSc2ccc(C)cc2)s1` is lower in max response: -1.25% for the first, -1.61% for the second.

Compared with `Cc1ccc(NC(=O)C2CCCN2C(=O)OCc2ccccc2)cc1C` (centres undefined), `Cc1ccc(OCC(=O)NC(C)c2ccccc2)cc1C` (centres undefined) is lower in max response: 7.92% for the first, -1.54% for the second.

Compared with `O=C(Nc1ccccc1Cl)NC1(C(=O)N2CCOCC2)CCCCC1`, `O=C(CP(=O)(c1ccccc1)c1ccccc1)N1CCOCC1` is lower in max response: -1.76% for the first, -5.81% for the second.

Compared with `CCCCC(c1nnnn1CS(=O)(=O)c1ccc(C)cc1)N1CCC(C(N)=O)CC1` (centres undefined), `Cc1c(C(=O)N2CCCC2)c(S(=O)(=O)NCC(C)c2ccccc2)c(C)n1C` (centres undefined) is lower in max response: -6.32% for the first, -6.59% for the second.

Going from `COc1ccc(/C=C2\SC(=S)N(CC(=O)NNC(=O)c3ccncc3)C2=O)cc1` to `COc1ccc(C(=O)NNC(=O)c2cc(C)[nH]n2)cc1`, the max response falls from 5.86% to 3.07%.

Going from `Cn1c(=O)c2c(-c3cccc(Br)c3)c(C#N)c(N)nc2n(C)c1=O` to `COc1ccccc1-n1c(=S)[nH]c2c(sc(=S)n2-c2ccc(C)cc2C)c1=O`, the max response rises from 1.41% to 5.32%.

Going from `COC(=O)C1=CN(Cc2ccc(OC)c(OC)c2)C=C(C(=O)OC)C1c1cccs1` to `COc1cc2c(cc1NC(=O)COC(=O)/C=C/c1ccccc1)oc1ccccc12`, the max response falls from 8.87% to 0.0459%.

First: CN1C2C=C(N(C(=O)c3ccc(Cl)cc3)c3ccccc3)CC1CC2 (centres undefined)
Second: COC(=O)CN1C(=S)N(c2ccccc2)C(=O)C1CC(=O)Nc1ccc(Cl)cc1 (centres undefined)
The max response of the first is higher: -2.76% for the first, -2.88% for the second.

Going from `Cn1cncc1COC(=O)c1ccc(Cl)cc1` to `Cc1ccc(C(=O)Cn2cccn2)cc1`, the max response rises from 5.18% to 6.54%.

Compared with `Cc1ccc(CNC(=O)CCC(=O)N2CC(C)Sc3ccccc32)cc1` (centres undefined), `O=C(O)Cc1ccc(NCc2ccccc2Cl)cc1` is higher in max response: -1.08% for the first, 23.5% for the second.

Compared with `CCOC(=O)N1CCC(N2Cc3cccc(C(=O)Nc4c(C)cccc4CC)c3C2=O)CC1`, `CCOC(=O)N1CCN(Cc2nc(Cc3cccc(C(F)(F)F)c3)no2)CC1` is higher in max response: -3.86% for the first, 9.29% for the second.

Going from `COc1cccc2sc(N(CCCN(C)C)C(=O)CCS(=O)(=O)c3ccccc3)nc12` to `CN(CCOc1ccccc1)C(=O)c1cc(COc2c(F)cccc2F)on1`, the max response rises from 11.6% to 15.4%.

Going from `CNC(=O)c1nnc(Cc2ccc(Cl)cc2)o1` to `S=C(NCc1cccs1)Nc1ccc(Cl)cc1`, the max response rises from 11.5% to 13.8%.

Going from `O=C(CSC(=S)N1CCOCC1)c1cc(Br)cc(Br)c1O` to `CSCC(=O)N1CCCC(C(=O)c2cc(F)ccc2F)C1` (centres undefined), the max response rises from -5.21% to 5.48%.

Going from `O=C(NC1CCN(Cc2ccccc2)CC1)c1c(F)cccc1F` to `C[C@H]1CCC(=O)N([C@H](CSc2ccccc2)Cc2ccccc2)CC1`, the max response rises from -3.43% to 6.38%.

Compared with `COC(=O)[C@H](Cc1ccccc1)NC(=O)N1CC(C)OC(C)C1` (some centres undefined), `CC1CN(C(=S)Nc2ccccc2F)CC(C)O1` (centres undefined) is higher in max response: 0.915% for the first, 1.94% for the second.

First: CCOC(=O)c1c(CN(C)C)n(-c2ccccc2)c2cc(Br)c(O)cc12
Second: NC(=O)Cc1ccc2c(c1)[nH]c1ccccc12
The max response of the first is lower: -1.63% for the first, 4.3% for the second.

Going from `CC1CC(NC(=O)/C(C#N)=C/c2ccc[nH]2)CC(C)(C)C1` (centres undefined) to `CC(=O)NC1=NN(C(C)=O)C(C)(c2ccc(Cl)s2)S1` (centres undefined), the max response falls from 4.89% to -1.1%.

First: O=C(N/N=C/c1cccc2cccnc12)[C@H]1C[C@@H]1c1ccccc1
Second: O=C(CSc1nnnn1-c1ccc(O)cc1)N1N=C(c2ccc3ccccc3c2)CC1c1ccccc1 (centres undefined)
The max response of the first is higher: 8.61% for the first, 6% for the second.

First: O=c1cc(CN2CCN(S(=O)(=O)/C=C/c3ccccc3)CC2)c2ccc(O)cc2o1
Second: O=S(=O)(c1cnccc1N1CCN(/N=C/c2ccc(Br)cc2)CC1)N1CCCCC1
The max response of the first is lower: -1.39% for the first, -0.626% for the second.

Compared with `COc1ccc([N+](=O)[O-])cc1N(CC(O)CN(CC(C)C)CC(C)C)S(=O)(=O)c1ccc(C)cc1` (centres undefined), `COCCNC(=O)COc1ccc(C)c(C)c1` is higher in max response: 9.04% for the first, 9.18% for the second.

Compared with `O=C(O)Cc1sc(-c2ccccc2)nc1-c1cccs1`, `CN(Cc1cccnc1)C(=O)c1cc(COc2ccc3ncccc3c2)on1` is lower in max response: 16.4% for the first, 7.18% for the second.

Going from `CC(C)=C1SC(N2CCN(c3cccc(C)c3)CC2)=NC1=O` to `CC(C)=C1SC(N2CCN(c3ccc(C)c(Cl)c3)CC2)=NC1=O`, the max response falls from -1.33% to -1.62%.

Going from `C/C(=N/OC(=O)c1cccc(C(F)(F)F)c1)c1cnccn1` to `CCC(=O)OCc1c(C(F)(F)F)nn(C)c1Oc1cccc(C(F)(F)F)c1`, the max response rises from -2.87% to -1.08%.

For `CC1CCc2sc3nc(N4CCN(CCO)CC4)n4ncnc4c3c2C1` (centres undefined), the max response was 22.8% (active).
For `COc1ccc(/C=C2\N=C3CCCN3C2=O)cc1`, the max response was 39.3% (active).
For `CN1OC(COC(=O)c2ccc(Cl)cc2)CC1c1ccccc1` (centres undefined), the max response was 66.4% (active).
In the case of `Clc1ccc(Cc2nnc(-c3cccs3)o2)cc1`, the max response is reported as 32.7% (active).
For `O=C(CSC(=S)N1CCCCC1)c1c(F)cccc1F`, the max response was 42.5% (active).
For `O=C(CSC(=S)N1CCOCC1)c1ccccc1`, the max response was 19% (active).
In the case of `CC1CN(C(=S)SCC(=O)c2ccccc2)CC(C)O1` (centres undefined), the max response is reported as 34.8% (active).
In the case of `Cc1ccc(C(=O)Cc2nnc(C)s2)cc1`, the max response is reported as 43.7% (active).
For `NC(=O)Cc1ccc2sc(-c3ccccc3)nc2c1`, the max response was 75.6% (active).
For `O=C(O)CC1=C(Nc2ccccc2)C(=O)N(c2ccccc2)C1c1ccc(Cl)cc1` (centres undefined), the max response was 38.1% (active).
In the case of `CCN1C(=O)/C(=C2\SC(N3CCCCC3)=NC2=O)c2ccccc21`, the max response is reported as 18.4% (active).
For `Cc1nonc1C1CCCN1C(=O)c1cc(COc2cccc(C(F)(F)F)c2)on1` (centres undefined), the max response was 27.6% (active).
For `CN(Cc1cnccn1)C(=O)c1cc(COc2cccc(C(F)(F)F)c2)on1`, the max response was 37.1% (active).
With `Cc1cc(CN(C)C(=O)c2cc(COc3ccc(C)c(C)c3)on2)n[nH]1` the max response was 46% (active).
For `Cc1ccc(OCc2cc(C(=O)N(C)CCc3ccccc3)no2)cc1C`, the max response was 62.4% (active).

— PubChem BioAssay AID2314 (National Center for Advancing Translational Sciences (NCATS), 2010)
